Only some compounds are listed: those with a hit (about 19% of all), similar ones and a draw of the others.
DT40 TDP1 CPT = DT40-hTDP1 cell growth loss with CPT | chicken DT40 Tdp1-/-;hTDP1 cells + 20 nM CPT, ATP luminescence, 48 h | Potency, µM (series often up to 46.2 µM), usual class: inhibitors | actives 12% (n = 420,000); also: nearly all actives have a fitted effect of over 55% in size
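Cell growth measured by CellTiter-Glo luminescence after a minimum 48 h, 37 C compound exposure with 20 nM CPT in Tdp1-knockout DT40 cells stably expressing hTDP1, seeded 400/well; qHTS titration format.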
HT1080NT lethal = kills 2HG-producing HT-1080-NT fibrosarcoma cells; HT-1080-NT fibrosarcoma viability, CellTiter-Glo ATP luminescence, 48 h; Potency, µM (series often up to 46.1 µM), most hits filed as cytotoxic; actives 1.6% (n = 360,000); AID 686970;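 also: NT is the 2HG producing partner of a matched IDH1 knockdown line; nearly all actives have a fitted effect of over 55% in size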
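750 cells/well, RPMI + 5% FBS; 2 h settle, compound pin-transfer, 48 h at 37 degrees C. CellTiter-Glo 10 min RT, luminescence. Normalized to DMSO and media-only wells.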
HT1080 IDH1KD tx = kills HT-1080 cells with IDH1 knockdown; HT-1080 IDH1 knockdown viability, ATP luminescence, 48 h; actives 2% (n = 360,000); Potency, µM (doses to about 46.1 µM), usual class: cytotoxic
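Knockdown cells (IDH1KD HT-1080) received compounds 2 h after plating at 750 cells/well and were kept 48 h at 37 °C in 5% FBS RPMI. A CellTiter-Glo luminescence read gave % activity for curve fitting.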
IL-1B inflam inh = blocks inflammasome-driven IL-1 beta release; actives 4.7% (n = 360,000); activity change, % at 57.5 µM; THP-1 LPS/ATP IL-1B secretion, AlphaLISA, 16 h; active compounds read low; AID 743279; in the data active = activity change below about -50%; inconclusive = mostly about -30% to -49%
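Secreted IL-1B measured by AlphaLISA bead assay after 16 h compound exposure of THP-1 cells; compounds (final up to 57.5 uM) added 1 h before LPS (250 ng/mL) and ATP (1.25 mM) stimulation; lower signal means less secretion.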
TDP1 cell noCPT = qHTS for Inhibitors of human tyrosyl-DNA phosphodiesterase 1 (TDP1): qHTS in cells in absence of CPT; DT40 Tdp1-/- hTDP1 cells, no CPT, ATP luminescence, 48 h; AID 686978, 2013; actives 15% (n = 420,000); Potency, µM (series often up to 46.2 µM), most hits filed as inhibitors; also: nearly all actives have a fitted effect of over 55% in size
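Stably hTDP1-transfected Tdp1-null chicken DT40 cells were treated with library compounds minus camptothecin and grown for at least 48 hr at 37 °C, after which cellular ATP was quantified by luminescence.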
A number is an active result; 0 = inactive; ? = inconclusive; - = not tested or not shown; [ ] = dose if it differs, or a comment. Unless noted, calls follow the shape of the dose curve; as a rule, active = well fitted curve in the direction sought with a large enough effect; inconclusive = small, poorly fitted or top-dose-only effect, or another doubt; inactive = no such curve, though single readings can be large; an effect the other way counts as inactive or inconclusive.

SMILES | DT40 TDP1 CPT | HT1080NT lethal | HT1080 IDH1KD tx | IL-1B inflam inh | TDP1 cell noCPT
COc1cc(OC)c(Nc2nc3ccccc3c3nncn23)cc1Cl | ? | - | - | - | 0
COc1ccccc1N1CCN(C(=O)C2CCN(S(=O)(=O)c3ccc(Cl)cc3)CC2)CC1 | ? | 0 | 0 | 0 | 20.6µM
COc1ccc(C(=O)Nn2c(SCC(=O)NCC3CCCO3)nc3ccccc3c2=O)cc1 (stereo not drawn) | 0 | 0 | 0 | 0 | 0
CCC(CC)c1nnc(NC(=O)Cc2c[nH]c3ccccc23)s1 | 26µM | 0 | 0 | 0 | 23µM
CN(C(=O)c1ccc(NC(=O)Cc2cccc(NC(=O)C3CCCN(C(=O)C4CCC4)C3)c2)cc1)C1CCCC1 (stereo not drawn) | 0.18µM | 0 | 0 | 0 | ?
CCn1c(CN2CCOCC2)nc2cc(NC(=O)c3cccc([N+](=O)[O-])c3)ccc21 | ? | - | - | - | 0
CCn1c(SCC(=O)Nc2nc3ccccc3s2)nc2c(c1=O)SC(C)C2 (stereo not drawn) | 0.73µM | ? | 0 | ? | 23µM
NC(Cc1ccc(F)cc1)c1csc(Nc2cc(NCc3ccco3)ncn2)n1 (stereo not drawn) | 23µM | 18µM | 16µM | -55 | 21µM
CCCCn1c2nc3ccccc3nc2c2c(=O)n(C(C)CC)cnc21 (stereo not drawn) | 10µM | 0[9.24 µM] | 0 | ? | 23µM
Clc1ccc(N2O[C@H]3C=C[C@@H]2C3)nc1 | 21µM | 0 | 0 | ? | ?
Cc1ccc(OCC(O)Cn2c3ccccc3c3ccccc32)cc1 (stereo not drawn) | ? | ? | ? | -84 | 13µM
Cc1ccc(/C=C/C(=O)Nc2cccc3cccnc23)o1 | 12µM | 0 | 0 | 0 | 12µM
CC(=O)Nc1ccc(-c2ccnc3c2CC(C)(C(=O)NCc2ccncc2)O3)cc1 (stereo not drawn) | 0 | 0 | 0 | 0 | 0
COc1ccc(CN2C(=O)C(CC(=O)NCc3cccc4ccccc34)CC(C(=O)N(C(C)C)C(C)C)=C2C)cc1 (stereo not drawn) | ? | ? | ? | -70 | ?
CCn1c(C2CC(=O)N(c3ccc(C)c(C)c3)C2)nc2ccccc21 (stereo not drawn) | ? | 0 | 0 | 0 | 18µM
Cc1cc(C)cc(OC(=O)C23CCC(C)(C(=O)O2)C3(C)C)c1 (stereo not drawn) | 0 | 0 | 0 | 0 | 0
CCOCCCN(C(=O)c1snc(C(N)=O)c1N)C(C(=O)NC1CCCC1)c1ccc(F)cc1 (stereo not drawn) | 0 | 0 | 0 | 0 | 0
CCc1nc(N)c(C#N)c(-c2ccccc2OC)c1C | 13µM | 0 | 0[9.24 µM] | 0 | 0
COc1ccc(CN(CC2CCCO2)C(=O)CN2C(=O)C(C)Oc3ccc(C)cc32)cc1OC (stereo not drawn) | ? | 0 | 0 | 0 | 18.4µM
COc1ccc(N2CCN(c3cc(C)c4cccc(C)c4n3)CC2)cc1 | ? | 0 | 0 | 0 | 0
O=C1NC(=O)[C@@]2(CCOc3ccc(F)cc32)N1 | 0 | - | - | - | 0
N#Cc1ccccc1OCC(=O)OCC(=O)Nc1ccc2c(c1)OCO2 | 0 | 0 | 0 | 0 | 0
Cc1c(NC(=O)c2ccc(NC(=O)C3CC3)cc2)cccc1C(=O)O | 0 | 0 | 0 | 0 | 0
C=CCc1ccccc1OCC(=O)NNC(=S)NCc1ccccc1 | 6.5µM | 0 | 0 | 0 | 5.2µM
CC(C)(C)c1ccc(Cc2n[nH]c(=S)[nH]c2=O)cc1 | ? | 0 | 0 | 0 | 0
SMILES | DT40 TDP1 CPT | HT1080NT lethal | HT1080 IDH1KD tx | IL-1B inflam inh | TDP1 cell noCPT
CCCCOc1ccc(CONS(=O)(=O)c2ccc(NC(C)=O)cc2)cc1Cl | 13µM | 0 | 0 | -103 | 15µM
COc1ccc(-c2cn3c(C)c(C(=O)NC(C)(C)C)sc3n2)cc1 | ? | 0 | 0 | 0 | ?
O=C(OCC(=O)N1CCN(C(=O)c2ccco2)CC1)c1cc(F)c(F)cc1Cl | 0 | 0 | 0 | 0 | 0
COCC(C)Nc1ncnc2c1cnn2-c1ccc(Cl)cc1 (stereo not drawn) | ? | 0 | 0 | -57 | ?
COc1cc(C(=O)NC(C)C2CC3CCC2C3)cc(OC)c1OC (stereo not drawn) | ? | 0 | 0 | 0 | ?
Cc1ccc(-c2ccc(C#N)c(=O)n2CC(=O)N(C)C)cc1 | 0 | 0 | 0 | 0 | ?
COc1ccc(C2CC(=O)c3c(O)cc(O[C@H]4OC(COC5OC(C)C(O)C(O)[C@@H]5O)C(O)C(O)C4O)cc3O2)cc1O (stereo partly drawn) | 0 | - | - | - | 0
CC(=O)c1cccc(NC(=O)C2Cc3c(-c4cccc(F)c4)ccnc3O2)c1 (stereo not drawn) | 18µM | ? | ? | 0 | ?
CCC1C(=NO)C(CC)C(c2ccccc2)NC1c1ccccc1 (stereo not drawn) | ? | ? | ? | -51 | ?
COc1ccc(-c2nc3ccccc3n3c(-c4ccccc4)c4c(=O)n(C)c(=O)n(C)c4c23)cc1OC | 0 | - | - | - | ?
N#CCCN(C(=O)Nc1ccc(Cl)c(Cl)c1)c1ccccc1 | 0 | 0 | 0 | 0 | 0
Cc1cccc(NC(=O)/C=C/c2ccc([N+](=O)[O-])s2)c1 | 2.6µM | 2.9µM | 4.1µM | -97 | 2.6µM
CCOC(=O)C1(CCOC)CCN(Cc2nc(C(C)C)cs2)CC1 | ? | 0 | 0 | 0 | 26µM
Cc1cc(C(=O)N2CCN(c3ccc([N+](=O)[O-])cc3)CC2)n[nH]1 | 3.3µM | 0 | 0 | 0 | 2.6µM
O=c1cc(-c2ccccc2)cc(-c2ccccc2)n1O | 21µM | 0 | ? | 0 | 16µM
CC1(C(=O)Nc2ccc3c(c2)OCCO3)CCN1C(=O)C1(c2ccc(Cl)cc2)CC1 (stereo not drawn) | ? | 0 | 0 | 0 | ?
CCOC(=O)[C@@H]1[C@H]2COc3cc(OC)ccc3[C@@H]2N2C(=O)N(c3cccc(C)c3)C(=O)[C@]12C | ? | ? | 0 | 0 | ?
CCN(CC)S(=O)(=O)c1ccc(NCC2COc3ccccc3O2)c([N+](=O)[O-])c1 (stereo not drawn) | 16µM | 0 | 0 | 0 | 23µM
Cc1ccc(C)n1-c1ccc(C(=O)Nc2ccccc2)cc1 | ? | 0 | 0 | -65 | 26µM
c1ccc(-c2nnc(NC3=NCCC3)o2)cc1 | 0 | 0 | 0 | 0 | 0
CSc1ccc(/C=N/Nc2nc(C)cc(=O)[nH]2)cc1 | 0 | 0 | 0 | 0 | 0
COc1cc(Cl)c(NS(=O)(=O)c2ccc(-c3coc(C)n3)cc2)c(OC)c1 | 3.7µM | - | - | - | 4.1µM
O=C(NC1CCCC1)C(c1ccccc1)N(Cc1cccnc1)C(=O)Cc1cccs1 (stereo not drawn) | 0 | 0 | 0 | 0 | 0
COC(=O)c1c(NC(=O)COC(=O)c2ccccc2O)sc2c1CCCCC2 | 0 | 0 | 0 | 0 | 0
CC(=O)C(Cl)C(=O)Nc1ccccc1 (stereo not drawn) | 2.59µM | ? | ? | -85.6 | 4.11µM
N#C/C(=C\c1ccc(O)c(O)c1)C(=O)N1CCc2ccccc21 | ? | ? | 0 | 0 | 20.6µM

Screens deposited in PubChem BioAssay by National Center for Advancing Translational Sciences (NCATS).
